This is a sample that favours compounds with a hit; in the whole collection about 4.1% have one here.
USP2a inh = blocks human ubiquitin-specific protease USP2a | AID 927 | 60,000 tested, 0.1% active | Potency, µM (doses to about 38.3 µM), inactives show at the top dose activity change, negative = inhibition, actives largely listed as inhibitors | USP2a enzymatic assay, qHTS inhibition; also: nearly all actives have a fitted effect of over 60% in size
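20 nM USP2 core + cpd, 30 min RT; add 20 nM Ub-PLA2/20 uM NBD C6-HPC; read Ex460/Em535 at 0 h and 2.5 h. Normalized to NEM; qHTS curve fit/classification.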
GBA mod = human lysosomal glucosylceramidase modulation; Potency, µM; AID 360; purified enzyme, resorufin glucoside fluorescence (screen aimed at inhibitors), 20 min; 48,000 tested, 1.1% active; P04062; in the data active = potency below about 15 µM; inconclusive = mostly about 16 µM to 33 µM;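 also: the screen sought inhibitors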
Target sequence (P04062 whole entry, looked up): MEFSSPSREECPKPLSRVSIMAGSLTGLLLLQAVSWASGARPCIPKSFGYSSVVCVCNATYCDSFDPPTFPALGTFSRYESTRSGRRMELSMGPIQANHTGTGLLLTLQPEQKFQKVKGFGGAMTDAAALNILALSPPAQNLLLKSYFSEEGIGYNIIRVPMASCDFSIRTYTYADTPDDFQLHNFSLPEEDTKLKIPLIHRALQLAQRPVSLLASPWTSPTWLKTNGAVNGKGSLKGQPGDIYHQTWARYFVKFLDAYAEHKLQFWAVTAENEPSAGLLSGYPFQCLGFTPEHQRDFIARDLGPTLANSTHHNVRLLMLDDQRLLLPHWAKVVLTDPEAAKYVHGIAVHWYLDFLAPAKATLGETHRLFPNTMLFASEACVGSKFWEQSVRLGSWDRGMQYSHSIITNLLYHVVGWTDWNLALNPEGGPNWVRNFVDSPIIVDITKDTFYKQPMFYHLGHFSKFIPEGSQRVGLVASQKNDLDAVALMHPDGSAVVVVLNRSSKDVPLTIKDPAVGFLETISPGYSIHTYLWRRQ
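Normal human glucocerebrosidase (0.2 nM final) was assayed with resorufin β-D-glucopyranoside (30 uM final) in 50mM citric acid/KH2PO4, 10mM sodium taurocholate, 0.01% tween-20, pH 5.9. Compounds were titrated; fluorescence (Ex 548, Em 600) read after 20 min at RT.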
HEK293 cAMP cs = parental HEK293 cAMP activation (counter-screen). Potency, µM (highest dose often 57.1 µM), without a hit: at the highest dose activation, most hits filed as activators. parental HEK293 CNG cAMP sensor, membrane potential fluorescence. 73,000 tested, 2.5% active; also: % of control where 0% means no effect; nearly all actives have a fitted effect of over 55% in size
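Parental HEK 293 cells stably expressing a cAMP-gated CNG channel were loaded with membrane potential dye containing 100 uM RO 20-1724 for 60 min. Compound added for 30 min; depolarization read as fluorescence intensity at 590 nm.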
Ub-GFP proteasome = inhibits proteasome, raising ubiquitin-GFP reporter fluorescence | 67,000 tested, under 10 active | Ubiquitin-GFP reporter cells, proteasome inhibition, GFP fluorescence; response scale: untreated = 0%, 10 µM MG-132 = 100% | Potency, µM (series often up to 45.9 µM), inactives show at the top dose activation (GFP accumulation), actives largely listed as activators; active = well fitted activation curve with a large enough effect, not every such curve was filed as active; inconclusive = small, poorly fitted or top-dose-only effect, or another doubt; inactive = no such curve, though single readings can be large or run the other way
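GFP accumulation read-out: laser plate cytometry counting ubiquitin(G76V)-GFP-expressing U2OS cells after 4 hr compound exposure at 37 °C. Titrations spanned 46 uM to 2.9 nM; 0% = basal, 100% = 10 uM MG-132; concentration-response curves fitted.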
Bst PK mod = pyruvate kinase (B. stearothermophilus) modulation; purified pyruvate kinase, luminescence ATP production; ribose 5-phosphate activator present at AC10; Potency, µM; 51,000 tested, 1.2% active; AID 361; in the data active = potency below about 11 µM; inconclusive = mostly about 12 µM to 25 µM;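 the screen sought inhibitors and activators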;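 also: scaled between full activation by ribose 5 phosphate and full inhibition by luteolin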
TSHR ag = agonists of human thyroid stimulating hormone receptor. AID 926. P16473. Potency, µM (titrated, usually from 57.1 µM), for the others: at the top dose activation, hits mostly activators. 73,000 tested, 0.48% active. HEK293-CNG-TSHR cells (CNG channel as cAMP sensor), membrane potential dye, cAMP; active = well fitted activation curve with a large enough effect in the main read-out, with a control signal flat, not every such curve was filed as active; inconclusive = small, poorly fitted or top-dose-only effect, or a change in a side signal; inactive = no such curve, though single readings can be large or run the other way; % of control where 0% means no effect;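 also: the control signal comes from parental cells without the receptor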
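cAMP rise detected as CNG-channel membrane depolarization by fluorescent dye (emission 590 nm), 30 min after compound, following 60 min dye loading containing 100 uM RO 20-1724 at room temperature. Cells: TSHR/CNG HEK 293, with parental CNG HEK 293 as control.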
* hit, by the source's call; i = inactive; ? = inconclusive; . = no result given; ! = not confirmed by another sample; [ ] = another dose, or the depositor's remark. Unless noted, calls follow the shape of the dose curve; as a rule, active = well fitted curve in the direction sought with a large enough effect; inconclusive = small, poorly fitted or top-dose-only effect, or another doubt; inactive = no such curve, though single readings can be large; an effect the other way counts as inactive or inconclusive. Potency is read from the fitted curve at half-maximal effect.

SMILES	USP2a inh	GBA mod	HEK293 cAMP cs	Ub-GFP proteasome	Bst PK mod	TSHR ag
O=C(c1cccc(F)c1)N1C2C=CC(C2)C1(C(F)(F)F)C(F)(F)F (centres undefined)	7.0%	>76.9	23.2%	4.8%	>57	25.1µM*
Cc1cc(C)c2nc(-c3ccccn3)cc(C(=O)NCc3ccco3)c2c1	36.6%	>76.9	25.1µM*	-3.1%	>57	?
c1ccc(OCCSc2nnnn2-c2ccccc2)cc1	-1.4%	>76.9	25.1µM*	-1.6%	.	?
C[C@H]1/C=C\CC(=O)OC[C@H](C)C(=O)N2CCC[C@@H]2C(=O)OC1	.	.	6.6%[11.4 µM]	.	.	.
O=C(NCCN1CCOCC1)NC1(C(F)(F)F)Oc2ccccc2O1	-1.6%	i	2.0%	-2.2%	>57	2.4%
O=C(c1cc(-c2ccc(Cl)cc2Cl)on1)N1CCOCC1	-6.6%	>76.9	4.2%	1.3%	6.29*	-10.0%
COCCNc1ncnc2ccc(-c3ccccc3C)cc12	-17.2%	.	?	-5.3%	.	?
CC(Sc1ccc2c(c1)OCCO2)C(=O)Nc1ccc2c(c1)OCO2 (centres undefined)	-2.2%	15*	?	1.8%	>57	?
Cc1ccc2nc(-c3cccc(NC(=O)c4ccco4)c3)[nH]c2c1	61.1%	>76.9	21.5%	13.9%	6.36*	17.6%
Cc1ccc(S(=O)(=O)O[C@@H]2[C@H]([C@@H]3COC(C)(C)O3)O[C@H]3OC(C)(C)O[C@@H]32)cc1	.	.	-10.9%[11.4 µM]	-10.8%[9.17 µM]	.	0.3%[11.4 µM]
CC(C)CN1CC2(CCN(C(=O)c3ccco3)CC2)C1	-0.9%	.	20µM*	-2.2%	.	?
COCCN1Cc2cccc(C(=O)Nc3ccc(S(=O)(=O)N4CCCCCC4)cc3)c2C1=O	18.6%	15.3*	16.2%	-16.0%	>57	.
Cc1sc2ncnc(Sc3nnnn3-c3ccccc3)c2c1C	-10.4%	9.19*	?	-4.4%	>57	?
O=C(O)C1CC2(C1)CC(C(=O)O)C2 (centres undefined)	.	.	10.3%[11.4 µM]	-4.0%[9.17 µM]	.	1.1%[11.4 µM]
O=C(c1ccc(C23CC4CC(CC(C4)C2)C3)o1)N1CCOCC1	10.5%	>76.9	19.3%	-0.9%	>57	12.6µM*
CCCNC(=O)OC[C@@H]1O[C@H](CCO/N=C(\C)CCN2CCc3nc(CC)c(CC)cc3C2)C=C[C@@H]1Oc1ccc(OC)cc1	.	.	5.8%[11.4 µM]	.	.	-0.4%[11.4 µM]
NC[C@](O)(CS(=O)(=O)O)c1ccc(Cl)cc1	1.6%	.	-1.7%	1.4%	.	0.126µM*!
CCN(CC)c1ccc2cc(-c3nc4ccccc4n3C)c(=O)oc2c1	8.3%[7.66 µM]	.	?	?	.	?
CCOC(=O)c1cnc2c(-c3ccccc3)cnn2c1N	1.2%	>76.9	4.2%	-2.6%	2.31*	-0.1%
O=C(Nc1ccccc1)N1CCCC2(CCN(C(=O)c3cc(C(F)(F)F)cc(C(F)(F)F)c3)CC2)C1	96.5%	.	29.8%	-9.2%	.	25.1µM*
CCN(CC)S(=O)(=O)c1cccc(-c2nnc(SCc3ncc(-c4ccccc4)o3)n2C)c1	31.9%	>76.9	?	16.0%	>57	?
Cc1ccc(N2CC(C(=O)Nc3ccccn3)CC2=O)cc1 (centres undefined)	-0.3%	>76.9	-12.5%	-0.8%	>57	19.1%
CN(C)c1cc(-c2cccc(NS(C)(=O)=O)c2)ncn1	-8.4%	.	?	1.6%	.	?
Nc1nc(-c2ccco2)nc(N2CCCCC2)n1	-6.8%	>76.9	5.1%	1.0%	>57	0.4%
CCn1c(CCCNC(=O)c2cccs2)nc2ccccc21	.	.	4.5%	-2.2%	.	2.5%
N[C@@H](CSCc1ccc(I)cc1)C(=O)O	.	.	?	-3.1%[9.17 µM]	.	?
Clc1ccccc1-c1ccc2ncnc(NC3CCNCC3)c2c1	4.7%	.	8.6%	4.9%	.	10.5%

Compound activity (PubChem BioAssay)
